Test results from the supplement of paper PMC6555819.

Tests used:
Assay in all cases: PBM binding z-score (relative to random genomic background probes); higher = stronger binding; sequences stand for … in GC…GCGATTGACAGCGTAGAATGAAGG
[1] = system: FXR:RXRa (NR concentration 270 nM, RXRa partner concentration 90 nM)
How it was run: (§1)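 Antibodies against each partner of ligand-free nuclear receptor dimers (one per run) detected binding on custom Agilent 4×180K protein-binding microarrays after 1 h incubation. The double-stranded probes had 34-nt variable regions carrying direct-repeat seeds, single-nucleotide variants, half-site ablations and random human genomic background sequences. Binding z-scores, from regression-normalized fluorescence, use the random background probes as reference.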

[2] = system: LXRa:RXRa (NR concentration 270 nM, RXRa partner concentration 90 nM)
How it was run: as §1

[3] = system: LXRa homodimer (NR concentration 270 nM)
How it was run: as §1

[4] = system: LXRb:RXRa (NR concentration 270 nM, RXRa partner concentration 90 nM)
How it was run: as §1

[5] = system: LXRb homodimer (NR concentration 270 nM)
How it was run: as §1

[6] = system: PPARa:RXRa (NR concentration 270 nM, RXRa partner concentration 90 nM)
How it was run: as §1

[7] = system: PPARg:RXRa (NR concentration 180 nM, RXRa partner concentration 90 nM)
How it was run: as §1

[8] = system: PPARg:RXRa 270nM:90nM, anti-RXR (NR concentration 270 nM, RXRa partner concentration 90 nM)
How it was run: as §1

[9] = system: PPARg:RXRa 30nM:10nM, anti-RXR (NR concentration 30 nM, RXRa partner concentration 10 nM)
How it was run: as §1

[10] = system: PPARg:RXRa 90nM:30nM, anti-RXR (NR concentration 90 nM, RXRa partner concentration 30 nM)
How it was run: as §1

[11] = system: PPARg:RXRa DBDmut IVT, anti-RXR (DBD mutation: RXRa K156A/R161A, NR concentration 270 nM, RXRa partner concentration 90 nM)
How it was run: as §1

[12] = system: PPARg:RXRa IVT, anti-PPARg (NR concentration 270 nM, RXRa partner concentration 90 nM)
How it was run: as §1

[13] = system: PPARg DBDmut:RXRa IVT, anti-PPARg (DBD mutation: PPARg1 K132A/R137A, NR concentration 270 nM, RXRa partner concentration 90 nM)
How it was run: as §1

[14] = system: PPARg DBDmut IVT, anti-PPARg (DBD mutation: PPARg1 K132A/R137A, NR concentration 270 nM)
How it was run: as §1

[15] = system: PPARg homodimer (NR concentration 180 nM)
How it was run: as §1

[16] = system: PXR:RXRa (NR concentration 270 nM, RXRa partner concentration 90 nM)
How it was run: as §1

[17] = system: PXR homodimer (NR concentration 270 nM)
How it was run: as §1

[18] = system: RARa:RXR (NR concentration 270 nM, RXRa partner concentration 90 nM)
How it was run: as §1

[19] = system: RARa homodimer (NR concentration 270 nM)
How it was run: as §1

[20] = system: RARb:RXRa (NR concentration 270 nM, RXRa partner concentration 90 nM)
How it was run: as §1

| Sequence | PBM binding z-score [1] | PBM binding z-score [2] | PBM binding z-score [3] | PBM binding z-score [4] | PBM binding z-score [5] | PBM binding z-score [6] | PBM binding z-score [7] | PBM binding z-score [8] | PBM binding z-score [9] | PBM binding z-score [10] | PBM binding z-score [11] | PBM binding z-score [12] | PBM binding z-score [13] | PBM binding z-score [14] | PBM binding z-score [15] | PBM binding z-score [16] | PBM binding z-score [17] | PBM binding z-score [18] | PBM binding z-score [19] | PBM binding z-score [20] |
| --- | --- | --- | --- | --- | --- | --- | --- | --- | --- | --- | --- | --- | --- | --- | --- | --- | --- | --- | --- | --- |
| CCTATCAGTTGACCATAAGGGCAACCGAAGCTCG | 0.965 | 0.314 | 0.218 | 0.583 | 0.56 | 0.693 | 0.456 | 0.233 | -0.0186 | 0.0779 | -0.0435 | 0.067 | -0.241 | 0.0861 | 1.5 | 0.754 | 0.186 | 1.14 | 0.698 | 1.6 |
| CCTAGTTGGTCAGGAGGTCGCACACCGGATATGA | 1.17 | 0.794 | 0.375 | 0.833 | 0.0283 | 1.59 | 1.06 | 1.73 | 0.24 | 1.19 | 0.576 | 1.51 | -0.0553 | -0.0724 | 1.86 | 1.24 | 0.681 | 1.59 | 1.17 | 1.98 |
| AGAACGAGGGCAATGAGTTGATAGCCCGGGTGGC | 0.0897 | 0.0637 | -0.355 | -0.437 | -0.943 | 1.34 | 1.01 | 0.868 | -0.3 | 0.416 | 3.22 | 2.62 | 0.0916 | -0.0623 | 0.48 | 1.43 | 5.33 | 0.0801 | -0.603 | 2.13 |
| AGTAGTTGGTCAGCTGAGGTCACACACAATTCGG | 4.48 | 3.37 | 2.92 | 3.55 | 0.79 | 3.63 | 1.63 | 2.33 | 0.674 | 1.56 | 1.18 | 2.65 | 0.554 | 0.308 | 3.34 | 5.41 | 2.54 | 4.6 | 1.53 | 3.63 |
| CAGCCTAGGCCAGGGCCAGTATAGGAGGAACGTT | -0.702 | -1.16 | -0.761 | -1.14 | -1.72 | -0.754 | 0.0393 | -1.36 | -0.853 | -1.1 | -0.58 | -0.938 | -1.07 | -1.68 | -1.39 | -1.04 | -0.58 | -0.83 | -0.971 | -0.0787 |
| TAGCCTAGGTCATGCGGTCCAGTATAGTGTCGGC | 4.09 | 2.83 | 0.301 | 1.8 | -0.379 | 3.51 | 2.34 | 2.32 | 0.235 | 1.3 | 1.68 | 3.01 | -0.501 | 0.0737 | 0.743 | 1.77 | 0.0796 | 2.22 | -0.726 | 3.79 |
| ATCGAAAGGTCGAGGTGAGGATAGAGAAAGGGAA | 4.33 | 3.16 | 0.082 | 2.64 | 0.457 | 4.44 | 3.06 | 3.83 | 1.33 | 2.81 | 0.551 | 2.41 | 1.29 | 0.836 | 1.63 | 2.46 | 0.644 | 3.16 | 0.718 | 4.06 |
